Results from the supplement of paper PMC11732987, “Enantioselective OTUD7B fragment discovery through chemoproteomics screening and high-throughput optimisation” (Communications Chemistry, 2025).

Key:
Assay in all cases: log2 ratio of Biotin-Ahx-Ub-VS probe labelling (fragment/DMSO); higher = less target engagement (more negative = stronger competition), active = hit call of the paper (q ≤ 0.05, log2 ratio ≤ -1)
Conditions in all cases: compound concentration: 200 uM; treatment time: 3 h
[1] = target: USP34 (UniProt Q70CQ2)
Sequence of USP34 (Q70CQ2 whole entry, the tested form may be a part): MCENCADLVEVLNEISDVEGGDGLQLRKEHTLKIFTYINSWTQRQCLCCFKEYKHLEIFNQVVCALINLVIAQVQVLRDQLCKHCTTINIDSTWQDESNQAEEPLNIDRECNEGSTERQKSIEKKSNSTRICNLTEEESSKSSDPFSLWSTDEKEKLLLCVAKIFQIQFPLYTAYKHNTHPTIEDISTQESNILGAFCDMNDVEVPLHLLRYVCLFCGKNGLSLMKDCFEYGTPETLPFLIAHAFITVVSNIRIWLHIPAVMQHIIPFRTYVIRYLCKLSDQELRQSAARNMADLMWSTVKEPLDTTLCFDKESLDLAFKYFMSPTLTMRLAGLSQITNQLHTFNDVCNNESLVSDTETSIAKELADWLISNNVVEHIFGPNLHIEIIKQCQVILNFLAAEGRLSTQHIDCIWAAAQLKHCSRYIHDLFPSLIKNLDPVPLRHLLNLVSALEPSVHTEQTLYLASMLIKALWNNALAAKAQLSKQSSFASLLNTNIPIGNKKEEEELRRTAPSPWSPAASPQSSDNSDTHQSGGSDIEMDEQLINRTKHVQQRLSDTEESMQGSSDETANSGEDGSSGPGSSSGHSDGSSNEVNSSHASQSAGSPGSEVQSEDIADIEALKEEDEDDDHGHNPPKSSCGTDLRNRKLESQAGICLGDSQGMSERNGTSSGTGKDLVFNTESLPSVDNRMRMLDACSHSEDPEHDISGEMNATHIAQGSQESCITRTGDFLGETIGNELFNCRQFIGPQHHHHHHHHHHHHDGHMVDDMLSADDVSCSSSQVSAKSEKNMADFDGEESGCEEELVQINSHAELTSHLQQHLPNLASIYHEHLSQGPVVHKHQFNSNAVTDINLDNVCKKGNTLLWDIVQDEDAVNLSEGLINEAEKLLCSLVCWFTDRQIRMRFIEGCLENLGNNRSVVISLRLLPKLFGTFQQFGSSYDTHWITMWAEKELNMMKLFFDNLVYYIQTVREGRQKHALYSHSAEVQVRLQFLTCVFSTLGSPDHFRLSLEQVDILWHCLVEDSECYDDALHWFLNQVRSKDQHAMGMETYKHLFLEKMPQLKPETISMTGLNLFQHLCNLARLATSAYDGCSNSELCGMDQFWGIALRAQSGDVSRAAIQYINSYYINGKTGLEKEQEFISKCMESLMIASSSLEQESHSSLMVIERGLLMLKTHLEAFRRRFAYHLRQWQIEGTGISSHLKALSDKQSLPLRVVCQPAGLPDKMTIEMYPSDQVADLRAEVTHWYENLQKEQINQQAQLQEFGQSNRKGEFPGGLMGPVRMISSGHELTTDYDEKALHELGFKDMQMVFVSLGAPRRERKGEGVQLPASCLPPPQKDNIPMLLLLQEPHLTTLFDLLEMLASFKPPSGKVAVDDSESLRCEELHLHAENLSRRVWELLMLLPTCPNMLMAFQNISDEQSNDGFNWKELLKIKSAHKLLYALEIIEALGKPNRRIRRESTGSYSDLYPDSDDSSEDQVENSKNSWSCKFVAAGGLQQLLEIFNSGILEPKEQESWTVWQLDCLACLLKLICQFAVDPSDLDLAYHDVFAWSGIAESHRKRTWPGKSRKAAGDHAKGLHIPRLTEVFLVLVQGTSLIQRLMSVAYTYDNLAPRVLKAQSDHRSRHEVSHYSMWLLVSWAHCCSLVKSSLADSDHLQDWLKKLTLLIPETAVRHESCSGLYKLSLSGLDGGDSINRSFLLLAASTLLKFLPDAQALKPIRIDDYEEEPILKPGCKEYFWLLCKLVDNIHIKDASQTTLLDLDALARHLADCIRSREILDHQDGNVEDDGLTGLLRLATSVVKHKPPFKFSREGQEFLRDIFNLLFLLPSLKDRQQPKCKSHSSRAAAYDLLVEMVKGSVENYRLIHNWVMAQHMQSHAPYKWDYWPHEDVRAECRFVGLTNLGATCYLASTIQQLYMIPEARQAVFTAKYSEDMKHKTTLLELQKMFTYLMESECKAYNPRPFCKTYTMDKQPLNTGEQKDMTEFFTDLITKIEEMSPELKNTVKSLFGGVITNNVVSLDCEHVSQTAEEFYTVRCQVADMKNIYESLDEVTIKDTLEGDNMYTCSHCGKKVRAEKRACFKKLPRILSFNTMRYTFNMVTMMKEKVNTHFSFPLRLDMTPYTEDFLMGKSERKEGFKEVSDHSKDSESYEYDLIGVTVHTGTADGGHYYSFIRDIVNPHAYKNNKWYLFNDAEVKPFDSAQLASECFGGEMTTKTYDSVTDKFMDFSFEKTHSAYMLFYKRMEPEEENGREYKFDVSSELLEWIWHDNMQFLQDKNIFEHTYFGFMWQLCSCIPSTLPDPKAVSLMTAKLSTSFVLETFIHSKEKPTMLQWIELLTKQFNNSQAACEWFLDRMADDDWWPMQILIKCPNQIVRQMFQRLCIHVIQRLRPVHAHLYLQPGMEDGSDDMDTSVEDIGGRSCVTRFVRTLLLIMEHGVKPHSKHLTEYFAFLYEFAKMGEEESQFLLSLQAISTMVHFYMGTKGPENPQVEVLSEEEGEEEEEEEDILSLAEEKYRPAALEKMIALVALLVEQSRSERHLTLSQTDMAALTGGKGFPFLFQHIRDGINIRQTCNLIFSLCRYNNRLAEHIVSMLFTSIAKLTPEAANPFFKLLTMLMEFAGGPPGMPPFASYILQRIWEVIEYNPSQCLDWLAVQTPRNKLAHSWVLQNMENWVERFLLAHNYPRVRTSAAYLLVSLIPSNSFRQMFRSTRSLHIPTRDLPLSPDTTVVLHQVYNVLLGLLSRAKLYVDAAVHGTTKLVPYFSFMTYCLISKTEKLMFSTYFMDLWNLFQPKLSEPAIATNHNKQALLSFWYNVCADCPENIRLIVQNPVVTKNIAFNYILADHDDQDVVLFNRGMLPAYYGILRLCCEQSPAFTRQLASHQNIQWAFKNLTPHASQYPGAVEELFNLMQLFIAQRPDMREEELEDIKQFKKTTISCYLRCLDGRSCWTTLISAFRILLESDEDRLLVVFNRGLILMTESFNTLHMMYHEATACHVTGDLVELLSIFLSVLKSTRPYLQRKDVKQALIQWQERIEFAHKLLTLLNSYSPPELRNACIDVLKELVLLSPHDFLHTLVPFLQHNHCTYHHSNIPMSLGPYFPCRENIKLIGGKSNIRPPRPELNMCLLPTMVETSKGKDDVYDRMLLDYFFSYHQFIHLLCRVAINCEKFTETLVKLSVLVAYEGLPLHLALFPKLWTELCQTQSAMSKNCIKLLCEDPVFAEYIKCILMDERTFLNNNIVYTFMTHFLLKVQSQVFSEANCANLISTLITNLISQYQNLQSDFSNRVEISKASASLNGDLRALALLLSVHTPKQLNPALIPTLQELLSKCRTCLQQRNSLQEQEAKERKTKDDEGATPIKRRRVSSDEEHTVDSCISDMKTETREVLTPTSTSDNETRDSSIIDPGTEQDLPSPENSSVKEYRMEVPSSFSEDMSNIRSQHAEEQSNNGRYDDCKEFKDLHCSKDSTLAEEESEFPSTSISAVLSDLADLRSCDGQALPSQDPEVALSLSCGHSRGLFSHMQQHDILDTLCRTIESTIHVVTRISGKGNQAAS
Outline: (§1)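 HEK293T lysate, 495 µg per sample in Tris/CHAPS/IGEPAL buffer with protease inhibitors, was treated in triplicate with fragment at 200 µM or vehicle for 3 h and then with Biotin-Ahx-Ub-VS at 0.5 µM final for 1 h. Labelled DUBs were NeutrAvidin-enriched, digested with LysC and trypsin, and run by diaPASEF LC-MS/MS. Spectronaut label-free quantities were global-median-normalised, and values are average log2 fragment/vehicle ratios by unpaired t-test on proteins with ≥2 unique peptides.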

[2] = target: T1, USP36 (UniProt Q9P275)
T1 sequence (whole entry): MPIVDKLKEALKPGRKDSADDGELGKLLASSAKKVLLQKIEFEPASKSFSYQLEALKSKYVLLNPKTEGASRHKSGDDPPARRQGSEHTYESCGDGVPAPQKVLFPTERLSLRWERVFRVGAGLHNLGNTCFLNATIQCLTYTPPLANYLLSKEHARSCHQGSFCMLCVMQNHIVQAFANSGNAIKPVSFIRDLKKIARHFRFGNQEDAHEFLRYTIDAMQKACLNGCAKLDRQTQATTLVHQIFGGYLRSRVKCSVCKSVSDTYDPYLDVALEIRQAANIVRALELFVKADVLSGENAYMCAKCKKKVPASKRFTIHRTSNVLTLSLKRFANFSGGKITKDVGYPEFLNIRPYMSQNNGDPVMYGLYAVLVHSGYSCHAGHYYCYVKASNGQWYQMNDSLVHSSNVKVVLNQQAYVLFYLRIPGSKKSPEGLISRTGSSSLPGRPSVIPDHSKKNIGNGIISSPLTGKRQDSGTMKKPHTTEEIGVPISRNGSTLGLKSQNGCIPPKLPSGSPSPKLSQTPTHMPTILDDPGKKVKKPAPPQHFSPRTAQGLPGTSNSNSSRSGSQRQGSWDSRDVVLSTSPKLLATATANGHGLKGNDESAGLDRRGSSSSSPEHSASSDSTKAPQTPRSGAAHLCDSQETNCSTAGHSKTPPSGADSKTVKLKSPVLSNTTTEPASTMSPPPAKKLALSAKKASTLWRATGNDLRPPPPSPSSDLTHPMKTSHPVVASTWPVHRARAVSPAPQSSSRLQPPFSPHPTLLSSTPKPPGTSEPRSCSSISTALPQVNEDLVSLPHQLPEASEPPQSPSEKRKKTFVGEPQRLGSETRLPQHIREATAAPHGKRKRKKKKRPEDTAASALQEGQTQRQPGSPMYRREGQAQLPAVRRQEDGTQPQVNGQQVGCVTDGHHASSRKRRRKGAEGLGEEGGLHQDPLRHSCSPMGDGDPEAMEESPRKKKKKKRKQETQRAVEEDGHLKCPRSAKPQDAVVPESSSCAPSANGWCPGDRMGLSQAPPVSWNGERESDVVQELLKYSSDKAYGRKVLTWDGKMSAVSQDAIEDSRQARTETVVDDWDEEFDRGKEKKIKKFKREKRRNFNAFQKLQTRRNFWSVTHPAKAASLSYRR
Outline: as §1

[3] = target: T2, USP38 (UniProt Q8NB14)
T2 sequence (whole entry): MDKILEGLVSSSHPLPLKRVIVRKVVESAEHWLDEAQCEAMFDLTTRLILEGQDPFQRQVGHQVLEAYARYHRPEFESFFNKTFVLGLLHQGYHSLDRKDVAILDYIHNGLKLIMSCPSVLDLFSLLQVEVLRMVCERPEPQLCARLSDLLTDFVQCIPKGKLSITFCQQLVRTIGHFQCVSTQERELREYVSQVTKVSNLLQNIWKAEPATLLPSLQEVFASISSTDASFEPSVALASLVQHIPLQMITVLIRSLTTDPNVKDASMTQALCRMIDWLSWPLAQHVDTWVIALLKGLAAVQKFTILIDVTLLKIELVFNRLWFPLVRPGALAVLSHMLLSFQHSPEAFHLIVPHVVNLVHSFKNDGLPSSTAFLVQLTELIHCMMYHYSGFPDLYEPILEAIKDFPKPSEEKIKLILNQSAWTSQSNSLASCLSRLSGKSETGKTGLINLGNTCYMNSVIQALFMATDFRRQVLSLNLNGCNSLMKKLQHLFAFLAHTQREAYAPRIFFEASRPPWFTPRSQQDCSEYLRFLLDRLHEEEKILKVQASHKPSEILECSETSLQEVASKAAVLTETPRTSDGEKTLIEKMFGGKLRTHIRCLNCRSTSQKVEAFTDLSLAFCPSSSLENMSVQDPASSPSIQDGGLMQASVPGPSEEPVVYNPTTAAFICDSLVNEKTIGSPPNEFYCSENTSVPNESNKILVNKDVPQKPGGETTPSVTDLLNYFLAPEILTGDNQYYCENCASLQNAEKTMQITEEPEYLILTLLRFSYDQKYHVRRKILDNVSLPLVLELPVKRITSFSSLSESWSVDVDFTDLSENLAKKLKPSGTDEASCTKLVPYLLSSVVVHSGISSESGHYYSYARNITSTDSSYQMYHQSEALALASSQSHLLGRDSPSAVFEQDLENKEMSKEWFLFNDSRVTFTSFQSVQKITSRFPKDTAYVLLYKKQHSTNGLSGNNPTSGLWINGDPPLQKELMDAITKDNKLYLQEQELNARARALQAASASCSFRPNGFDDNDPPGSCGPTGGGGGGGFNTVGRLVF
Outline: as §1

[4] = target: T3, USP39 (UniProt Q53GS9)
T3 sequence (whole entry): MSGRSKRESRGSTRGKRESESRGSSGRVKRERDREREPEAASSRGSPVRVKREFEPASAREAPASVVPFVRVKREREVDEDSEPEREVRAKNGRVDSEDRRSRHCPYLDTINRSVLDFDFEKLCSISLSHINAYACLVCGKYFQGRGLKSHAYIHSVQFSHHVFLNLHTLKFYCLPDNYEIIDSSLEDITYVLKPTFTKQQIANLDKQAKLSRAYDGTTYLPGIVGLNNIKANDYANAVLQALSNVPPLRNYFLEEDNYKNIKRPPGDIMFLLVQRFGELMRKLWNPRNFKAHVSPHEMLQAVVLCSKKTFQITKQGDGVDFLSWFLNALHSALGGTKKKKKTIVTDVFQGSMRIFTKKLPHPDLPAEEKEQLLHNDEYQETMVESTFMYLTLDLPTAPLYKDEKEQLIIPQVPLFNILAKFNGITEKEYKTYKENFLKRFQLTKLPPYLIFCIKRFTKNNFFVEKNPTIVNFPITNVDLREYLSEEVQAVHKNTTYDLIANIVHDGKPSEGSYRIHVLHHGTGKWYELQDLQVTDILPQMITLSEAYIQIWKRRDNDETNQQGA
Outline: as §1

[5] = target: T4, USP4 (UniProt Q13107)
T4 sequence (whole entry): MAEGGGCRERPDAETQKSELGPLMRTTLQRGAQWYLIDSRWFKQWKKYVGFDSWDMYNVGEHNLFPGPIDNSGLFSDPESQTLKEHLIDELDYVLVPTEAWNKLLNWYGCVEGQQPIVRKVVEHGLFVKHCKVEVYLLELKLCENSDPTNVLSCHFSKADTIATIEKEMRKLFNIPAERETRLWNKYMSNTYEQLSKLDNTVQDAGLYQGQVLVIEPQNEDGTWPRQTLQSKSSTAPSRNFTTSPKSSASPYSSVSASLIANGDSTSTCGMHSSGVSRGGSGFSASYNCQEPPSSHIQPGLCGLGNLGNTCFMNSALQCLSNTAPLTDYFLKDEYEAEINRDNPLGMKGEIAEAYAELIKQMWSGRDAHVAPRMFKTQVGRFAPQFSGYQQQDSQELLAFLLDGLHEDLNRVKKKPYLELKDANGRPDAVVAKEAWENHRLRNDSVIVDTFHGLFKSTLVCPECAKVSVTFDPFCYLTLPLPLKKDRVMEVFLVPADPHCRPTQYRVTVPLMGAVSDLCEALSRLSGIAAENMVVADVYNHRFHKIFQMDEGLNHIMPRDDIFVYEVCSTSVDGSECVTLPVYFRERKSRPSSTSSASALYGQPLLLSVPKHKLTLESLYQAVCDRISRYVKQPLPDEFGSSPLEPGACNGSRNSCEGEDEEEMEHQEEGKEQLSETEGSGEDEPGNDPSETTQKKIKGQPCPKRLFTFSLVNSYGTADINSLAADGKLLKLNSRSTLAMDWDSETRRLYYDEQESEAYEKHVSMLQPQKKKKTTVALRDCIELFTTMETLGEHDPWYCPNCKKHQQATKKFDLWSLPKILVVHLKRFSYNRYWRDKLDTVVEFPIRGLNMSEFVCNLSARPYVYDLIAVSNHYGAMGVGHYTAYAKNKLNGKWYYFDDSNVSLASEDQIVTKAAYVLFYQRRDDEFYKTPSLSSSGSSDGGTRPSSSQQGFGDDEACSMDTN
Outline: as §1

Measured: log2 ratio of Biotin-Ahx-Ub-VS probe labelling

Cc1ccccc1CN(C)C(=O)CCl
inactive: [1] -0.547 | [2] -0.347 | [3] -0.741 | [4] -0.049 | [5] -0.831
